# Measurements: PubChem BioAssay AID1259336 (Sattelle Laboratory, UCL Respiratory, Division of Medicine, …, 2017)
# Unmarked numbers belong to inactive results. The source made the active and inactive calls. Cut-off read from the data, not from the text of the source: active = log2 fold change growth below about -1.8; inactive = the rest.
# Experiment: anthelmintic activity against nematode growth – whole organism, log2 fold change (AID 1259336);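 note: growth scored by imaging after five days at 20 °C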
# Conditions: C. elegans growth, anthelmintic screen; stronger effect = lower value
row,Compound,log2 fold change growth
1,O=C1N(Cc2cc3ccccc3s2)C[C@H]2CN(Cc3ccccc3)CCN12,-0.864
2,CC(C)[C@@H](C(=O)Nc1ccc(S(=O)(=O)N(C)C)cc1)c1ccc(Cl)cc1,-5.06 (active)
3,Cc1cc2nc(NC(=O)C(C)(C)C)nc(Cl)c2n1Cc1ccc(Cl)cc1,0.316
4,COc1cc(C(F)(F)F)nc2ccc(C)c(N)c12,0.198
5,CS(=O)(=O)N1CCC(CCn2nc(Cc3cccc4ccccc34)c3c(N)ncnc32)CC1,-1.16
6,Cc1ccc(Oc2ccc(NC(=O)CNc3ccccc3N3CCCC3=O)cc2)cc1,0.0475
7,CC(=O)NC[C@@H]1CN(c2ccc(N3CCOCC3)c(F)c2)C(=O)O1,-0.257
8,COc1ccc(-c2nc(-c3cccc(NC(=O)Cc4ccc(F)cc4)c3)no2)cc1OC,-0.107
9,COC(=O)C1=C(C)NC(C)=C(C(=O)OC(C)C)[C@H]1c1cccc2nonc12,-2.22 (active)
10,Cc1cc(NCCc2ccccc2)nc(/N=C(\N)Nc2ccc(Cl)cc2)n1,0.186
11,CC(C)(C)c1cnc(NC(=O)c2ccccc2O)s1,0.155
12,COc1cc(NC(=O)Cc2nn(C)c(=O)c3ccccc23)ccc1Cl,0.419
13,CNC(=O)[C@@H]1Cc2ccccc2N1C(=O)Cc1ccc(F)cc1,0.145
14,CCCCCCCCCCCCCCCCOP(=O)([O-])OCC[N+](C)(C)C,0.528
15,COc1ccc(O[C@@H](C)C(=O)Nc2ccc(Cl)cc2C)cc1,0.539
16,COc1ccc(Cl)cc1NC(=O)CN(C)C(=O)c1cnn(-c2ccccc2)n1,-0.154
17,COc1cccc(-n2nnnc2S(=O)(=O)Cc2ccccc2)c1,0.034
18,COc1ccc(C(=N)N)cc1-c1cn(-c2ccc(C(=N)N)cc2)nn1,-0.0296
19,Cc1cc(NC(=O)c2ccc(S(=O)(=O)N(Cc3ccccc3)C(C)C)cc2)no1,-0.0868
20,O=C(NCCN1CCCC1)c1cc(NCCN2CCOCC2)nc2ccc(Cl)cc12,0.29

row,Compound,log2 fold change growth
1,CC[C@H](Sc1nc2ccccc2o1)C(=O)Nc1nnc(C)s1,0.272
2,Brc1cncc(-c2cc(NCCCn3ccnc3)nc(-c3ccccc3)n2)c1,-1.17
3,CC(C)(C)OC(=O)N1CCC(Cn2nc(-c3cnc4ccccc4c3)c3c(N)ncnc32)CC1,-0.248
4,CC(C)(C)C(=O)N(CCCCCCN1C[C@H](O)[C@@H](O)[C@H](O)[C@H]1CO)C1CCCCCC1,-0.767
5,Cc1nn(C(=O)Nc2cccc(C(F)(F)F)c2)c(C)c1Sc1ncccn1,-0.494
6,O=C(Nc1nnc(-c2ccc(Cl)cc2)o1)c1cccc(C(F)(F)F)c1,-1.36
7,NC(=O)c1cc(Br)ccc1OCCOc1ccccc1,0.186
8,O=C(Nc1ccc(N2CCNCC2)cc1)c1ccn2ncc(-c3cccc(Cl)c3)c2n1,-0.0705
9,COc1ccc(Cn2cnc3c(-c4ccco4)nc(Cl)nc32)cc1,-0.325
10,CCOc1ccccc1C(=O)Nc1cccc(-c2nc3ncccn3c2C)c1,-0.256
11,COc1ccc(CCN2CCC(NCc3cccc(N(C)C)c3)CC2)cc1,0.27
12,Nc1nc(N)c2c3c(sc2n1)CN(Cc1ccccc1)CC3,0.456
13,Cc1ccc2cc([C@@H]3NC(=O)c4ccccc4N3)c(Cl)nc2c1,-0.0454
14,CC1=NN(c2nc3ccccc3s2)C(=O)[C@H]1Cc1cccc2ccccc12,-0.647
15,CS(=O)(=O)N1CCC(Cn2nc(Cc3cccc4ccccc34)c3c(N)ncnc32)CC1,-0.695
16,Cc1ccc2nc(Cl)c(CNCc3cccs3)cc2c1,-0.121
17,CC[C@H](NC(=O)c1ccccc1NC(=O)c1ccc(C)cc1)C(=O)OC,0.0874
18,CN1CCN(c2cc(-c3ccc(F)cc3)nc(-c3ccncc3)n2)CC1,-1.96 (active)
19,C[C@@H](C(=O)Nc1ccc2oc(-c3ccncc3)nc2c1)c1ccccc1,0.0616
